Most compounds without a hit are left out; they make up all but 1.2% or so of the library.
RGS7-Gao – human RGS7-Galphao interaction regulation | Multiplexed bead flow cytometry, RGS7-Galphao binding; actives lie on both sides | binding response (% of control), % at 10 µM | 220,000 tested, 0.35% active; in the data active = binding response below about 49% or above about 150%; inconclusive = no clear call, values can overlap the other calls; inactive = in between;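 note: fluorescent Galphao held in activated GDP-AlF4 state binding bead-coupled RGS7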
Target sequence (P09471 whole entry, looked up): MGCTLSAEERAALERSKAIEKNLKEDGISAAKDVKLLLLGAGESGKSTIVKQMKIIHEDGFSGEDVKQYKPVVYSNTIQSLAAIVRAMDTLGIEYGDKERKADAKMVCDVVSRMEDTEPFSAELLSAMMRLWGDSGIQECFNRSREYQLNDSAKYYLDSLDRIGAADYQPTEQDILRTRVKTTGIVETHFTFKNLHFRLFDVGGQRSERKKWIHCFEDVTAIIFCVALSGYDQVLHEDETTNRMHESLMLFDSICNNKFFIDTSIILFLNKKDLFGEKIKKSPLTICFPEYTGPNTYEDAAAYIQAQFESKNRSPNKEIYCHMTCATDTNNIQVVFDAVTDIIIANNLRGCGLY
RGS4-Gao reg – modulates binding of RGS4 to human Galphao; P09471; Multiplexed bead flow cytometry; actives lie on both sides; binding response (% of control), % at 10 µM; 220,000 tested, 0.33% active; AID 1415; in the data active = binding response below about 49% or above about 150%; inactive = in between;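 note: fluorescent Galphao activated with aluminum fluoride binding bead-coupled RGS4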
Avidin bead fluor – avidin bead compound fluorescence profile | fluorescence (KMESF) at 10 µM | 220,000 tested, 0.38% active | AID 1775 | Avidin beads, compound fluorescence 488/530 nm, flow cytometry; stronger effect = higher value; in the data active = fluorescence above about 47
GSH bead fluor – GSH bead compound fluorescence profile | GSH beads flow cytometry, compound fluorescence 488/530 nm; stronger effect = higher value | fluorescence (KMESF) at 10 µM | 190,000 tested, 0.25% active | AID 1776; in the data active = fluorescence above about 89;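 note: glutathione beads carrying GST-tagged Bcl family fusion proteins plus one bare bead set; values are compound well signal with DMSO vehicle wells as background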
RGS16-Gao HTS – regulators of human RGS16-Galphao interaction; AID 1441; bead-based flow cytometry RGS16-Galphao binding, fluorescence; actives lie on both sides; 220,000 tested, 0.38% active; O15492+P09471; binding response (% of control), % at 10 µM;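 note: Galphao activated by GDP with aluminum fluoride before binding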
Target sequence (O15492 whole entry, looked up): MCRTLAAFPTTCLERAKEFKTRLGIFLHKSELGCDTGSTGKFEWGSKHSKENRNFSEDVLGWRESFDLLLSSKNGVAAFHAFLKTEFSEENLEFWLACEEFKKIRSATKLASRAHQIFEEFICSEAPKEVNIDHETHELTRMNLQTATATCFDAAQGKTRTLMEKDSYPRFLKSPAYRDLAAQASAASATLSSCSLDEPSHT
Target sequence (P09471 whole entry, looked up): as the sequence (P09471 whole entry, looked up) above
RGS8-Gao – modulates binding of RGS8 to human Galphao | 220,000 tested, 0.34% active | response (percent of control binding), % at 10 µM | AID 1423 | multiplexed bead flow cytometry; actives lie on both sides | P09471; in the data active = response below about 60% or above about 140%; inactive = in between;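 note: Galphao activated as the GDP aluminium fluoride complex binding bead-coupled RGS8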
RGS4-Gao HTS – RGS4-Galphao interaction regulator (human) | shares compounds with RGS16-Gao HTS | multiplexed bead flow cytometry, RGS–Galpha-o binding | RGS4–Galpha-o binding response, % at 10 µM | 1,600 tested, 99% active;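 note: fluorescently labeled Galpha-o bound to GDP with aluminium fluoride binding biotinylated RGS beads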
Biotin-avidin – interferes with biotinylated probe binding to avidin beads. shares compounds with RGS16-Gao HTS. streptavidin beads, fluorescein-biotin binding, flow cytometry. inhibition, % at 10 µM. 1,700 tested, under 10 active;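 active = inhibition above 50%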;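 note: median green fluorescence of gated singlet beads compared with DMSO control wells; 0% = DMSO wells and 100% = complete loss of bead fluorescence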
RGS8-Gao single – confirmation of regulators of human RGS8-Galphao interaction; shares compounds with RGS16-Gao HTS; bead-based flow cytometry RGS8-Galphao binding, fluorescence; actives lie on both sides; binding response (% of control), % at 10 µM; 1,700 tested, 3% active; in the data active = binding response below about 72% or above about 130%; inactive = in between;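 note: Galphao activated as GDP AlF4 complex before binding bead RGS8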
RGS7-Gao confirm – RGS7-Galphao interaction regulation, single point confirmation; bead-based flow cytometry RGS7-Galphao binding; actives lie on both sides; 1,700 tested, 7.8% active; shares compounds with RGS16-Gao HTS; response (percent of control binding), % at 10 µM; AID 1837; in the data active = response below about 75% or above about 130%; inactive = in between;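 note: fluorescent Galphao activated with GDP and aluminum fluoride binding bead-coupled RGS7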
RGS16-Gao single – RGS16-Galphao interaction regulation, single point confirmation. shares compounds with RGS16-Gao HTS. bead-based flow cytometry, RGS16-Galphao binding; actives lie on both sides. response (% of control binding), % at 10 µM. 1,700 tested, 4% active. AID 1838; in the data active = response below about 74% or above about 130%; inactive = in between;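 note: Galphao activated as the GDP aluminium fluoride complex binding bead-coupled RGS16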
RGS4-Gao confirm – confirmation of regulators of human RGS4-Galphao interaction; RGS4-Galphao binding, multiplexed bead flow cytometry; actives lie on both sides; shares compounds with RGS16-Gao HTS; 1,700 tested, 4% active; binding response (% of control), % at 10 µM; in the data active = binding response below about 74% or above about 130%; inactive = in between
RGS19-Gao single – confirmation of regulators of human RGS19-Galphao interaction; shares compounds with RGS16-Gao HTS; bead-based flow cytometry RGS19-Galphao binding; actives lie on both sides; response (percent of control binding), % at 10 µM; 1,700 tested, 5% active; AID 1841; in the data active = response below about 50% or above about 160%; inactive = in between;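 note: 100% = no compound control and 0% = blank background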
* marks the source's active call; other numbers are inactive results; [ ] = another dose, or the depositor's remark. Unless noted, the rule behind the calls is not given here.

For CC(C)(C)NC(=O)CSc1nc2ccc(NC(=O)CSc3nnc(N)s3)cc2s1 the results were RGS7-Gao 101, RGS4-Gao reg 102, Avidin bead fluor 6, GSH bead fluor 8, RGS16-Gao HTS 68 and RGS8-Gao 98.
Screening CCN(CC)NC(=S)Nc1ccccc1 returned RGS7-Gao 105, RGS4-Gao reg 106, Avidin bead fluor 11, GSH bead fluor 35, RGS16-Gao HTS 115 and RGS8-Gao 107.
CCc1ccc(NC(=O)CC2C(=O)N(c3ccc(C)cc3)C(=O)N2CCc2ccncc2)cc1 (stereo not drawn) was read as RGS7-Gao 105, RGS4-Gao reg 105, Avidin bead fluor 18, GSH bead fluor 12, RGS16-Gao HTS 104 and RGS8-Gao 101.
Screening O=C1C2CC=CCC2C(=O)N1c1ccc(NCCc2ccc(O)cc2)c([N+](=O)[O-])c1 (stereo not drawn) returned RGS7-Gao 102, RGS4-Gao reg 99, Avidin bead fluor 4, GSH bead fluor 23, RGS16-Gao HTS 90 and RGS8-Gao 99.
`COc1cccc(/C=N/n2c(SC)nnc2-c2ccccc2)c1O` gave RGS7-Gao 99, RGS4-Gao reg 99, Avidin bead fluor 27, GSH bead fluor 11, RGS16-Gao HTS 99 and RGS8-Gao 95.
`CCN(Cc1ccncc1)C(=O)c1cc(Br)cc(Br)c1O` gave RGS7-Gao 103, RGS4-Gao reg 103, Avidin bead fluor 9, GSH bead fluor 19, RGS16-Gao HTS 116 and RGS8-Gao 104.
`CSCC[C@H](NC(=O)C1CCN(S(=O)(=O)c2ccc(C)cc2)CC1)C(=O)NC1CCS(=O)(=O)C1` (stereo partly drawn) gave RGS7-Gao 98, RGS4-Gao reg 101, Avidin bead fluor 5, GSH bead fluor 25, RGS16-Gao HTS 96 and RGS8-Gao 103.
Screening CCCC(=O)NCn1nnc(-c2ccc(Cl)cc2)n1 returned RGS7-Gao 295*[activator], RGS4-Gao reg 346*[activator], Avidin bead fluor 50*, GSH bead fluor 43, RGS16-Gao HTS 273*[activator], RGS8-Gao 121, Biotin-avidin 0, RGS8-Gao single 103, RGS7-Gao confirm 103, RGS16-Gao single 103, RGS4-Gao confirm 103 and RGS19-Gao single 99.
For COc1ccc(NC(=O)Cn2c(=O)n(-c3ccccc3)c(=O)c3oc4ccccc4c32)c(OC)c1 the results were RGS7-Gao 109, RGS4-Gao reg 106, Avidin bead fluor 15, GSH bead fluor 4, RGS16-Gao HTS 232*[activator], RGS8-Gao 126, RGS4-Gao HTS 106*, Biotin-avidin 1, RGS8-Gao single 94, RGS7-Gao confirm 87, RGS16-Gao single 90, RGS4-Gao confirm 89 and RGS19-Gao single 96.
`COc1ccc(NC(=O)Cn2cc(S(=O)(=O)Cc3ccccc3)c3ccccc32)c(OC)c1` gave RGS7-Gao 90, RGS4-Gao reg 93, Avidin bead fluor 8, GSH bead fluor 12, RGS16-Gao HTS 93 and RGS8-Gao 96.
`O=C(c1cc([N+](=O)[O-])ccc1N1CCOCC1)N1CCCC1` gave RGS7-Gao 86, RGS4-Gao reg 84, Avidin bead fluor 1, GSH bead fluor 9, RGS16-Gao HTS 16*, RGS8-Gao 65, RGS4-Gao HTS 84*, Biotin-avidin -2, RGS8-Gao single 101, RGS7-Gao confirm 98, RGS16-Gao single 98, RGS4-Gao confirm 102 and RGS19-Gao single 97.
`COc1cccc(Oc2cn[nH]c2-c2ccc(OC)cc2O)c1` gave RGS7-Gao 281*[activator], RGS4-Gao reg 133, Avidin bead fluor 187*, GSH bead fluor 28, RGS16-Gao HTS 107, RGS8-Gao 93 and RGS4-Gao HTS 133*.
For O=C(/C=C/c1ccc(N2CCC(c3ccccc3)=N2)cc1)c1ccccc1 the results were RGS7-Gao 153*[activator], RGS4-Gao reg 113, Avidin bead fluor 28, GSH bead fluor 172*, RGS16-Gao HTS 111, RGS8-Gao 97 and RGS4-Gao HTS 113*.
O=C1c2ccccc2C(=O)N1CCc1ccccn1 was read as RGS7-Gao 117, RGS4-Gao reg 127, Avidin bead fluor 3, GSH bead fluor 24, RGS16-Gao HTS inactive, RGS8-Gao 153*[activator], RGS4-Gao HTS 127*, Biotin-avidin 1, RGS8-Gao single 102, RGS7-Gao confirm 100, RGS16-Gao single 99, RGS4-Gao confirm 98 and RGS19-Gao single 54.
`COc1cccc2c1OCC(CN1CCN(CCC(C)C)C(CCO)C1)=C2` (stereo not drawn) gave RGS7-Gao 100, RGS4-Gao reg 98, Avidin bead fluor 11, GSH bead fluor 14, RGS16-Gao HTS 105 and RGS8-Gao 102.
For Cc1ccc(NC(=S)N(Cc2ccccc2)C(C)C)cc1 the results were RGS7-Gao inconclusive, RGS4-Gao reg 27*, Avidin bead fluor 1, RGS16-Gao HTS 37, RGS8-Gao 67, Biotin-avidin 0, RGS8-Gao single 104, RGS7-Gao confirm 106, RGS16-Gao single 105, RGS4-Gao confirm 106 and RGS19-Gao single 109.
For COc1ccc(CCNC(=O)/C=C/c2ccc(C)cc2)cc1OC the results were RGS7-Gao 101, RGS4-Gao reg 103, Avidin bead fluor 12, GSH bead fluor 22, RGS16-Gao HTS 103 and RGS8-Gao 103.
`O=S(=O)(CCc1ccccc1)N1CCOCC1` gave RGS7-Gao 68, RGS4-Gao reg 48*, Avidin bead fluor 8, GSH bead fluor 9, RGS16-Gao HTS -85, RGS8-Gao 69, Biotin-avidin -1, RGS8-Gao single 97, RGS7-Gao confirm 81, RGS16-Gao single 91, RGS4-Gao confirm 84 and RGS19-Gao single 88.
